Sampled rows, rich in hits. Any-hit rate of the full collection: about 4%.
NALP3 yeast inh – blocks the NALP3 inflammasome reconstituted in yeast; inhibition, % at 10 µM; hit rate 0.39% among 330,000; AID 2825; Yeast reconstituted NLRP3/ASC/caspase-1, beta-gal luminescence, 24 h;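 active means inhibition of 50% or more; inactive means inhibition below 50%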;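 further: plate controls were induced DMSO wells for no effect and uninduced yeast grown without galactose for full effect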
TIM10 inh – inhibits growth of TIM10 yeast strain; S. cerevisiae TIM10 strain growth, BacTiter-Glo luminescence, 24 h; inhibition, % at 10 µM; hit rate 1.4% among 330,000;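 active means inhibition of 40% or more at the single tested concentration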;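 further: wild-type TIM10 isogenic control strain grown at permissive 25 °C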
tim10-1 inh – inhibits growth of tim10-1 mutant yeast. inhibition, % at 20 µM. AID 463190. hit rate 2.2% among 330,000. S. cerevisiae tim10-1 ts strain growth, BacTiter-Glo, 24 h;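 active means inhibition of at least 40%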;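 further: mutant grown at 25 °C; 0% = DMSO wells with yeast and 100% = wells holding no yeast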
tim23-1 inh – inhibits growth of tim23-1 mutant yeast. S. cerevisiae tim23-1 growth, BacTiter-Glo luminescence, 24 h. inhibition, % at 20 µM. hit rate 1.3% among 330,000. AID 463212;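 active means growth inhibition of the mutant yeast at or above 50%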;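 further: temperature-sensitive mutant grown at 25 °C; plate controls were DMSO-treated mutant yeast for no effect and medium wells lacking yeast for full effect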
NALP1 yeast inh – blocks the NALP1 inflammasome reconstituted in yeast; inhibition, % at 10 µM; S. cerevisiae NALP1/ASC/caspase-1 growth, X-gal OD620, 72 h; hit rate 0.61% among 280,000; in the data active means inhibition mostly above about 24%, no sharp cut-off; inactive means mostly below about 32%
Starred values were filed as active, the others as inactive; · = no result given.

SMILES	NALP3 yeast inh	TIM10 inh	tim10-1 inh	tim23-1 inh	NALP1 yeast inh
O=C(CNC1CCCC1)Nc1cc(Cl)ccc1[N+](=O)[O-]	-4	-17	1	1	45*
COC(=O)C1(C(C[N+](=O)[O-])c2ccc(C)cc2)C(=O)NCC1c1ccco1 (centres undefined)	16	-11	5	-3	46*
CCN(CC(=O)NCc1ccc(F)cc1)C(=O)c1ccc(COc2ccccc2)cc1	9	14	25	32	9
COc1ccccc1OCC(=O)NCCSCc1ccc(Cl)cc1	21	-27	15	15	64*
N=c1sccn1CC(=O)Nc1ccccc1Oc1ccccc1	18	0	20	20	38*
O=C(Nc1ncnc2sc3c(c12)CCCCC3)c1ccccc1	6	29	30	42	-13
COc1ccccc1NC(=O)C1CCN(c2ncccn2)CC1	17	-19	15	-4	25*
Cc1ccc2nsnc2c1S(=O)(=O)N1CCOCC1	5	7	0	4	34*
COc1cc(/C=C/C(=O)N2CCCN(C(=O)/C=C/c3cc(OC)c(OC)c(OC)c3)CC2)cc(OC)c1OC	6	2	20	16	6
COc1ccc(OC)c(S(=O)(=O)Nc2ccc(O)c3ccccc23)c1	12	11	18	17	104*
O=C(Nc1cccc(-c2nc3cccnc3s2)c1)c1ccco1	33	4	-63	47	4
CN1CCN(C(=O)C2=C[C@@H](C3CCCCC3)C[C@@H](OCc3ccc(CO)cc3)O2)CC1	11	10	7	23	24*
Cc1ccc(S(=O)(=O)NCc2ccccc2)cc1	3	9	27	27	24
CCCCOc1ccc(CSC2=NCCN2)cc1[N+](=O)[O-]	11	0	6	9	47*
CN(Cc1ccc(C(C)(C)C)cc1)C(=O)Cc1ccc(S(=O)(=O)N2CCOCC2)s1	3	21	29	31	·
COc1ccc(N2CCN(C(CNC(=O)CC(C)(C)C)c3ccc4c(c3)OCO4)CC2)cc1 (centres undefined)	15	-7	0	1	18
O=C(O)c1cccc(CSc2n[nH]c(-c3ccc(Cl)cc3Cl)n2)c1	10	-3	-7	8	53*
Cc1nc(NC2=NCN(CCc3ccccc3)CN2)nc2ccccc12	·	·	·	·	37*
CC1(C)C2CCC1(CS(=O)(=O)NCc1ccc(C(F)(F)F)cc1)C(=O)C2 (centres undefined)	12	7	11	18	20
COc1ccc(N2CC(C(=O)Nc3nc4ccc(OC)cc4s3)CC2=O)cc1 (centres undefined)	15	-5	33	34	6
O=C(CN1CCCC1)N/N=C/c1ccc(-c2cccc(Cl)c2)o1	2	3	-14	0	32*
Cc1csc(NC(=O)c2ccc(COc3ccccc3)o2)n1	31	13	-5	2	43*
Cc1cc(=O)n(C)c(=O)n1CCCCOc1ccc([N+](=O)[O-])cc1	-9	-4	14	14	50*
Cc1cc(C)cc(NC(=O)CSc2nc(CSc3ccc(Cl)cc3)cc(=O)[nH]2)c1	-3	-16	7	6	34*
Cc1cc(NC(=O)CSCc2nc(-c3cccc(F)c3)oc2C)no1	18	-8	27	18	40*
SMILES	NALP3 yeast inh	TIM10 inh	tim10-1 inh	tim23-1 inh	NALP1 yeast inh
O=C(COC(=O)c1ccc2c(c1)OCO2)Nc1ccccc1Cl	15	-11	-8	6	·
Cc1c(Br)c(C(F)(F)F)nn1CC(=O)NCc1ccccc1	26	-1	-5	0	32
OCCN1CCN(c2ncnc3ccc(Br)cc23)CC1	19	-2	0	7	32*
Cc1cc(Oc2ccc(Cl)cc2)nc(-c2ccccc2O)n1	14	11	10	10	32*
CN1CCN(S(=O)(=O)c2ccc3c(c2)NC(=O)CS3)CC1	2	6	-18	2	0
O=c1oc2ccccc2c(Nc2ccccc2O)c1[N+](=O)[O-]	20	9	11	-13	-6
CCOc1ccc(S(=O)(=O)N2CCN(C(=O)c3cc4c(s3)CCCC4)CC2)cc1	-1	25	23	38	19
O=C(Cn1ncc2c([nH]c3ccccc32)c1=O)NCC1CCN(Cc2ccc(F)cc2)CC1	7	-6	9	2	29*
O=C(c1ccco1)N1CCN(C(=S)Nc2ccc(Br)cc2Cl)CC1	27	1	22	22	7
CC(=O)CSc1nc(-c2cccs2)c(C#N)c(=O)[nH]1	7	15	-7	6	36*
O=C(CSc1cccc(C(F)(F)F)c1)Nc1ccc(N2CCOCC2)cc1	16	9	6	29	·
CCOc1ccc(C(=O)C(CN2CCOCC2)c2ccccc2)cc1 (centres undefined)	·	·	·	·	84*

Screens deposited in PubChem BioAssay by Sanford-Burnham Center for Chemical Genomics.
